# Data taken from PubChem BioAssay (NCATS).
# Results filed as inconclusive are left out. Calls of active or inactive are those of the source. The call rests on the fitted dose curve; in most records, active means well fitted inhibition curve with a large enough effect; inconclusive means small, poorly fitted or top-dose-only effect; inactive means flat fitted curve, though single readings scatter.
# Test system: not listed separately
# Assay: qHTS Assay for Lipid Storage Modulators (AID 1519)
# Settings: Drosophila S3 cells, BODIPY lipid droplet/cell ratio, laser cytometry; measured here: lipid channel max response; cells loaded with oleic acid
# Method in brief: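 Cells seeded at 5,000 per well were treated with compounds over a concentration series and loaded with oleic acid (400 uM, as added). Lipid droplet fluorescence (488 nm excitation, 500-530 nm channel) was read by laser-scanning cytometry and normalized to 20 uM Triacsin C.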
row,Compound,max response
1,c1cnc(N2CCC3(CCNCC3)CC2)nc1,23.4%
2,c1ccc(N2CCC3(CCNCC3)CC2)nc1,29.9%
3,c1ccc(N2CCCC3(CCNCC3)C2)nc1,8.95%
4,c1cc(N2CCCC3(CCNCC3)C2)ccn1,21.3%
5,c1ccc(N2CCCC3(CCNCC3)C2)cc1,14.8%
6,c1cc(CN2CCCC3(CCNCC3)C2)ccn1,17.7%
7,CC(=O)C1=C(O)C2C3c4c[nH]c5cccc(c45)CC3C(C)(C)N2C1=O (stereo not given),22.7%
8,c1ccc(N2CC[C@@]3(CCCNC3)C2)cc1,10.7%

# Target: Calcium and integrin-binding protein 1 (Homo sapiens) (UniProt Q99828)
# Assay: Primary qHTS for Identification of Calcium Integrin Binding Protein 1 (CIB1) Competitor (AID 1508620);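 further: GST tagged CIB1 binding a fluorescein labelled alphaIIb integrin peptide tracer; top concentration of the series differs between compounds; on the % scale 0 is the no-effect control and ±100 the full control effect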
# Settings: CIB1-GST / FITC-alphaIIb peptide fluorescence polarization; series mostly up to 114 µM
# Method in brief: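 CIB1-GST (1 uM final) and compound incubated 15 min at room temperature before adding FITC-alphaIIb peptide tracer (100 nM final). Competition for binding read by fluorescence polarization (ex 480, em 540) after another 15 min at room temperature.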
# Chain of Calcium and integrin-binding protein 1 (Homo sapiens) (Q99828 whole entry, looked up): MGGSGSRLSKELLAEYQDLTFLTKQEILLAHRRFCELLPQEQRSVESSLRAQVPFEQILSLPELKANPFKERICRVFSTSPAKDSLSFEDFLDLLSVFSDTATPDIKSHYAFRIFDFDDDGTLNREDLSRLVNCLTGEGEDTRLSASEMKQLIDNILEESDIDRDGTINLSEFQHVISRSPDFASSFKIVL
row,Compound,outcome
1,CC1=C(C(=O)Nc2nccs2)C(c2ccccc2Br)N=C(Nc2nc3ccccc3o2)N1 (stereo not given),inactive
2,N#Cc1c(-c2cccc(-c3no[n+]([O-])c3C#N)c2)no[n+]1[O-],inactive
3,O=C(O)c1ccc(O)c2ncc(N3CCCNCC3)cc12,inactive
4,Cn1cc(P(=S)(c2ccccc2)c2ccccc2)c2ccccc21,inactive
5,Cn1c(-c2ccccc2)c(P(=S)(c2ccccc2)c2ccccc2)c2ccccc21,inactive
6,CCCc1ccc(NC(=O)c2ccc3c(c2)NC(=O)CS3)cc1,inactive
7,COc1cccc(CNc2ccc(S(=O)(=O)Nc3ccc4ccccc4c3)cc2)c1O,inactive
8,N#Cc1c(-c2ccc([N+](=O)[O-])o2)no[n+]1[O-],inactive
9,Cc1ccccc1C(=O)N1CCc2cc(N3CCC(NC(=O)Cc4ccccc4)C3)ccc21 (stereo not given),inactive
10,COc1cccc(CNc2ccc(S(=O)(=O)Nc3nccs3)cc2)c1OC,inactive
11,CCOc1ccc(CCNC(=O)c2cc3cccnc3n2Cc2cccc(C)c2)cc1OCC,inactive
12,Cc1cccc2nc(NC3=NC(c4[nH]ncc4Cl)C4=C(CCCC4=O)N3)oc12 (stereo not given),inactive
